This is an account of results in PubChem BioAssay.

Active and inactive are the calls of the source.

A short description of test [1]: small molecules captured by biotinylated probe aFSTL3 – biochemical, small-molecule microarray, fluorescence 635/667, stem cell growth factor project, primary screen (AID 1064).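 Note: measures binding of the biotinylated anti-FSTL3 antibody to printed compounds.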 The settings on record: higher = more signal.
A short description of test [2]: binders from COS7 lysate, DM2A8 probe, primary screen, torsin A project, cell lysate, small-molecule microarray, fluorescence 635/667 (AID 1065). The settings on record: higher = more signal, COS7 lysate expressing mutant human TOR1A.
The nature of test [3]: small molecules captured by biotinylated probe aFGF2 – biochemical, small-molecule microarray, fluorescence 635/667, stem cell growth factor project, primary screen (AID 1067).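 Note: measures binding of biotinylated aFGF2 protein to printed compounds on slides; z-score merges feature fluorescence and signal-to-noise across triplicate slides.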 The settings on record: higher = more signal.
A short description of test [4]: small molecules captured by biotinylated probe aFGF10 – biochemical, small-molecule microarray, fluorescence 635/667, stem cell growth factor project, primary screen (AID 1071).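 Note: score merges 667 nm spot intensity and signal to noise from triplicate slides.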 The conditions noted are these: higher = more signal.
Test [5] addresses Neurogenic locus notch homolog protein 2 (Homo sapiens) (UniProt Q04721). The test can be described thus: small molecules binding Notch2 protein – biochemical, small-molecule microarray, 635 nm fluorescence, stem cell growth factors, primary screen (AID 1073). The conditions noted are these: higher = more signal.
Test [6] concerns the target Pro-neuregulin-1, membrane-bound isoform (Homo sapiens) (UniProt Q02297). The test can be described thus: small molecules binding neuregulin-1 protein – biochemical, small-molecule microarray, fluorescence 635/667, psychiatric disease protein project, primary screen (AID 1075).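 Note: score combines 667 nm spot fluorescence with signal to noise.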 The conditions noted are these: NRG1 binding, 635 nm fluorescence, higher = more signal.
The test system of test [7] is Neuregulin-1 EGF-like domain. Briefly: small molecules binding NRG1 EGF domain – biochemical, small-molecule microarray, 635 nm fluorescence, primary screen (AID 1081).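 Note: binding of the protein to compounds printed on small-molecule microarray slides.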 The settings on record: higher = more signal.
Test [8] can be described thus: FRG1 expression reporter modulators in myotubes – cell-based, C2C12 myotubes, firefly/Renilla luciferase, luminescence, FRG1 inhibition for FSHD, primary screen (AID 1084). The settings on record: FRG1 promoter luciferase, higher = more signal, called active from +8 up or from −8 down.
The nature of test [9]: small molecules captured by biotinylated probe aFST – biochemical, small-molecule microarray, fluorescence 635/667, stem cell growth factor project, primary screen (AID 1086).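 Note: score merges 667 nm fluorescence with signal-to-noise of each printed compound spot.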 The conditions noted are these: higher = more signal.
Test [10] in a line: binders of probe aHhip on microarray, primary screen, stem cell growth factor project, biochemical, small-molecule microarray, fluorescence 635/667 (AID 1087).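 Note: score merges spot fluorescence at 667nm with spot signal to noise ratio.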 The settings on record: higher = more signal.
For test [11], the system named is PRMT1 (protein arginine N-methyltransferase 1). Briefly: small molecules binding arginine methyltransferase PRMT1 – biochemical, small-molecule microarray, 635 nm fluorescence, primary screen (AID 1088).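 Note: binding of Prmt1 protein to compounds spotted on small-molecule microarray slides.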 The settings on record: higher = more signal.
A short description of test [12]: growth effects on S. cerevisiae YJM789 – YJM789 clinical isolate, OD600, 24 h, basal, primary screen (AID 1089).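 Note: growth of clinical yeast isolate S. cerevisiae YJM 789 seeded 1000 cells per well; test concentration not given here.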 The settings on record: higher = more signal, called active from +8 up or from −8 down.
Test [13] can be described thus: S. pombe growth modifiers, basal conditions – strain 972, OD600, 24 h, no modulator, primary screen (AID 1090).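 Note: basal condition with compound alone and no growth modifier present; test concentration not given here.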 The settings on record: S. pombe 972 growth, higher = more signal, called active from +8 up or from −8 down.
A short description of test [14]: budding yeast growth modifiers under rapamycin – strain BY4716, OD600, 96 h, primary screen (AID 1091). Note: test concentration not given here. The settings on record: S. cerevisiae BY4716 + rapamycin, higher = more signal, called active from +8 up or from −8 down.
The target of test [15] is Torsin-1A-interacting protein 2 (Homo sapiens) (UniProt Q8NFQ8). The test can be described thus: small molecules binding lysate-expressed LULL1 – cell lysate, human LULL1 lysate, 635/667 nm fluorescence, primary screen (AID 1092).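 Note: probe is lysate of COS7 cells overexpressing human LULL1; score merges per-feature 667 nm fluorescence with signal-to-noise.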 The settings on record: small-molecule microarray, hLULL1 lysate binding, 635 nm fluorescence; higher = more signal.
Test [16] is described as follows: optical density change of DRC41 E. coli – strain DRC41, OD650, 24 h, E. coli filamentation project, primary screen (AID 1093).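 Note: MC1000 strain lacking acrAB efflux and sulA so SOS filamentation is blocked; test concentration not given here.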 The conditions noted are these: E. coli DRC41 growth, higher = more signal, called active from +8 up or from −8 down.
Test [17] is described as follows: probe aLefty2 binding to arrayed compounds – biochemical, biotinylated probe, 635/667 nm fluorescence, primary screen (AID 1094).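 Note: score merges spot fluorescence near 667 nm with spot signal-to-noise ratio.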 The conditions noted are these: small-molecule microarray, higher = more signal.
Test [18] concerns Noggin (protein binding on small-molecule microarray). The test can be described thus: small molecules binding Noggin protein – biochemical, 635/667 nm fluorescence, primary screen (AID 1095).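 Note: score merges 667 nm feature fluorescence with signal to noise over triplicate slides.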 The conditions noted are these: 635 nm fluorescence, higher = more signal.
Test [19] deals with Neurogenic locus notch homolog protein 3 (Homo sapiens) (UniProt Q9UM47). The test can be described thus: small molecules binding NOTCH3 protein – biochemical, 635/667 nm fluorescence, primary screen (AID 1096). The settings on record: small-molecule microarray, 635 nm fluorescence, higher = more signal.
A short description of test [20]: probe aEGFR binding to arrayed compounds – biochemical, biotinylated probe, 635/667 nm fluorescence, primary screen (AID 1097).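 Note: probe is a biotinylated anti-EGFR antibody binding compounds printed on slides; score combines fluorescence near 667 nm and signal to noise of each spot.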 The conditions noted are these: small-molecule microarray, higher = more signal.

Sequence of Neurogenic locus notch homolog protein 3 (Homo sapiens) (Q9UM47 whole entry, looked up): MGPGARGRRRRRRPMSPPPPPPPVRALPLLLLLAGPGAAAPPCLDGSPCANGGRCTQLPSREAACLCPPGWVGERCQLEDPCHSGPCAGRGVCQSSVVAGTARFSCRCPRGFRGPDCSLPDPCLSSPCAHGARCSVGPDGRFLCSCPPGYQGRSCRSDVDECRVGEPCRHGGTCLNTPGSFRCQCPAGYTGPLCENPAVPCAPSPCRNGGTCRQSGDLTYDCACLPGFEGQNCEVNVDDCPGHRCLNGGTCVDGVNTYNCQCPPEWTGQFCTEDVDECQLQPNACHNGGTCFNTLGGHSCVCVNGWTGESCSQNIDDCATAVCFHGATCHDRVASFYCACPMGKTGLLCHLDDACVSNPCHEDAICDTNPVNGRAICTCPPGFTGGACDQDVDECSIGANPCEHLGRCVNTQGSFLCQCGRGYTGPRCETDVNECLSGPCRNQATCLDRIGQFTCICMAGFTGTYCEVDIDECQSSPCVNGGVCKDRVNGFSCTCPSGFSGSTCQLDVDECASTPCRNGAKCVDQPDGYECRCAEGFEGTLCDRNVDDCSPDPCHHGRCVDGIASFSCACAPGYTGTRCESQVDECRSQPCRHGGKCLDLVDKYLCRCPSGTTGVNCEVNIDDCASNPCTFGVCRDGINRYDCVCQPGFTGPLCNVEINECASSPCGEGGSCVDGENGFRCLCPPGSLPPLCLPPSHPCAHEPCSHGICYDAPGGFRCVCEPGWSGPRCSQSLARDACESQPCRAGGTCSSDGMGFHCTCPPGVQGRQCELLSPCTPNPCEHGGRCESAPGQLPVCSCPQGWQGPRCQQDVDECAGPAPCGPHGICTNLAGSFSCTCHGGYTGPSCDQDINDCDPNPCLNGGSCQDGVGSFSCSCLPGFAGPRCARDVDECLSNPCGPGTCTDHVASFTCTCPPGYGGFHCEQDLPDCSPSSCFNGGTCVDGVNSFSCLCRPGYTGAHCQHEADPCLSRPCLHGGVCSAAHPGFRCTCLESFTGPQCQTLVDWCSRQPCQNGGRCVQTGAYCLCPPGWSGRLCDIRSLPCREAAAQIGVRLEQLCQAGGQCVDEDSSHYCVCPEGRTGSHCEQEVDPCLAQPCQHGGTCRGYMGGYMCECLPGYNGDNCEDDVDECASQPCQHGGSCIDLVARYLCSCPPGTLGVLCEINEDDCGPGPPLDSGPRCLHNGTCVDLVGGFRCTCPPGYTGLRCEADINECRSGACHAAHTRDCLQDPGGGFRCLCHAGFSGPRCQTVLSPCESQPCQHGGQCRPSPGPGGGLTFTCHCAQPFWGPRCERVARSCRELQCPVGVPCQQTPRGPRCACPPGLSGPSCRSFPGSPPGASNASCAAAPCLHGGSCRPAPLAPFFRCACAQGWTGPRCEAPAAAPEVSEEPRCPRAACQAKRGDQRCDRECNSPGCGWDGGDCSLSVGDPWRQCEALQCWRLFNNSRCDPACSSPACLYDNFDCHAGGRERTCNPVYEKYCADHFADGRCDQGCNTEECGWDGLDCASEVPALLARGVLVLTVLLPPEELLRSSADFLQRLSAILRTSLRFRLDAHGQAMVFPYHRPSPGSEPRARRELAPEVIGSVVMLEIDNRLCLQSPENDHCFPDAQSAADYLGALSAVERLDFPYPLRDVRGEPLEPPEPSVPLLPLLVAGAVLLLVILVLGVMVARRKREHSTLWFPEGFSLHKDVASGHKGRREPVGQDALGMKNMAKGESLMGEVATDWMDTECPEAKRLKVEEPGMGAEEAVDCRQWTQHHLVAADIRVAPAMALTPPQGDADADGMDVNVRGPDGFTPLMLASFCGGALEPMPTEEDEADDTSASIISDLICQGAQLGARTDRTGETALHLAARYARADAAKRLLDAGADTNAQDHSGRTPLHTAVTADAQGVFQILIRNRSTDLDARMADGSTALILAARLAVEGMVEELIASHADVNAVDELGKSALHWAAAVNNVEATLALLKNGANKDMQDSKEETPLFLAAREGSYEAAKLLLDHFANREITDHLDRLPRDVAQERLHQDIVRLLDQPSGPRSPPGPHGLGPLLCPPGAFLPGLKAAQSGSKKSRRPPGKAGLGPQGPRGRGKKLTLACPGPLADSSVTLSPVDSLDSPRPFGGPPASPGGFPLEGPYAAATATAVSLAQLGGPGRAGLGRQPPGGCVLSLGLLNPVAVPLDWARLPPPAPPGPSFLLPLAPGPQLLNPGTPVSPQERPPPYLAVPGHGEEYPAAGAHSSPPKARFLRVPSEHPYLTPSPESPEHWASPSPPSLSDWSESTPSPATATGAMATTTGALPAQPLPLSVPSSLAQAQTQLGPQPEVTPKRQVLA
Sequence of Pro-neuregulin-1, membrane-bound isoform (Homo sapiens) (Q02297 whole entry, looked up, the tested form may be a part, canonical isoform): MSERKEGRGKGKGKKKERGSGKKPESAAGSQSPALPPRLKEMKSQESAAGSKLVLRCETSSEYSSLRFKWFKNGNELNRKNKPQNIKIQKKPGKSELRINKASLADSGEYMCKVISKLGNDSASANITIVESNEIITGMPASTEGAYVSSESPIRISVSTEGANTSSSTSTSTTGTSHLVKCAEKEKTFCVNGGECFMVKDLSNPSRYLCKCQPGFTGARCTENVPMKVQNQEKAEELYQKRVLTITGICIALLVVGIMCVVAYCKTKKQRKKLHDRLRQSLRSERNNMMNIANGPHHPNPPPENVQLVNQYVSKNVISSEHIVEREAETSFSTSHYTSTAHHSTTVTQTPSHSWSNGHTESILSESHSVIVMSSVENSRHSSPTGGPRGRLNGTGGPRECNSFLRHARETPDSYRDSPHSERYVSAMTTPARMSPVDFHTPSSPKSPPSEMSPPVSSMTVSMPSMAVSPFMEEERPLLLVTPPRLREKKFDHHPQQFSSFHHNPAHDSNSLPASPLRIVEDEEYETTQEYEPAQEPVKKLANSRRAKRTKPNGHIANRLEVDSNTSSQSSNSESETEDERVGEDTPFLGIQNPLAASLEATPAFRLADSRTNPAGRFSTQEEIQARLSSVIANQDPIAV
Sequence of Torsin-1A-interacting protein 2 (Homo sapiens) (Q8NFQ8 whole entry, looked up): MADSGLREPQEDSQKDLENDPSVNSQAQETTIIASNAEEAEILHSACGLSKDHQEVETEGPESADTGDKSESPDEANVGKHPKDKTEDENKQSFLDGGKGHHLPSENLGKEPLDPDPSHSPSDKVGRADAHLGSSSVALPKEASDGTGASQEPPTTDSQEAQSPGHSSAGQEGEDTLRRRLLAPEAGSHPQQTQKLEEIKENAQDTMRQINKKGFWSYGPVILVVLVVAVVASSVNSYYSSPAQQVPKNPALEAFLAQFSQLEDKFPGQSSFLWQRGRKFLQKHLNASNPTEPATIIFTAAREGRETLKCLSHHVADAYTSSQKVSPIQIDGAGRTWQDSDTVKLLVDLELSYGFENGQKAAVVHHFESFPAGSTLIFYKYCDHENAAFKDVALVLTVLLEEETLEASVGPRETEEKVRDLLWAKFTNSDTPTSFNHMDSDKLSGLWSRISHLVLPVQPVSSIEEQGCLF

On to `CN(C)C(=O)[C@@]1(CCC(=O)OC(C)(C)C)N=C(c2ccc(OCCCO)cc2)O[C@H]1c1ccccc1`, for which the composite z-score in [1] is 1.01; in test [2], 2.11; in test [3], 0.112; in test [4] it was 0.31; in test [5] it was -0.282; in test [6] it was 1.92. The composite z-score amounted to 1.33 in test [7]; 0.356 in test [9]; 0.597 in test [10]; 1.41 in test [11]; 3.55 in test [15]; 0.346 in test [17]. In addition, the figures for the composite z-score in test [18], in test [19] and in test [20] were 0.94, 0.0453 and 0.0197, respectively. Moreover, the z-score in test [8] is -0.624 (inactive); in test [12], -0.365 (inactive); in test [13], -0.0946 (inactive); in test [14], -0.213 (inactive); in [16] it was -0.444 (inactive).
In the case of `COc1ccc([Si](C)(C)[C@@H]2[C@@H](CCn3cc([C@H](O)c4ccccc4)nn3)O[C@]3(C(=O)N(Cc4ccc(N5C(=O)c6cccc7cccc5c67)cc4)c4ccccc43)[C@H]2C)cc1`, the composite z-score in test [1] is 0.428; in [2] it was 0.174; in [3], -0.162; in test [4], -0.16; in [5], -0.574; in [6], 0.569. For the same compound, the composite z-score in test [7] is 0.594; in [9], -0.587; in [10], -0.199; in [11], 0.534; in test [15], 1; in test [17] it was -0.0237. The composite z-score in [18] is -0.345; in test [19], 0.0481; in [20] it was -0.217. In addition, the z-score in test [8] was -0.353 (inactive); in test [12], 0.316 (inactive); in test [13], -0.197 (inactive); in test [14], 1.64 (inactive); in test [16], 1.05 (inactive).
With `CCOC(=O)C[C@H]1[C@H](OC(=O)c2ccccc2-c2ccccc2)[C@@H](NC(=O)Cc2ccc(OC)cc2)c2cc(OCCCO)ccc2N1C(=O)c1ccccc1`, the composite z-score in test [1] was -0.0656; in test [2], 0.629; in test [3], -0.0942; in test [4] it was 0.321; in test [5] it was 0.125; in test [6], -0.299. The composite z-score is -0.537 in test [7]; 0.369 in [9]; -0.0645 in test [10]; -0.617 in [11]; 1.33 in test [15]; -0.218 in [17]. The composite z-score is -0.337 in test [18], -0.231 in [19] and -0.115 in test [20]. Moreover, the z-score is -0.735 (inactive) in [8]; 0.82 (inactive) in test [12]; 0.266 (inactive) in test [13]; 1.36 (inactive) in test [14]; -1.08 (inactive) in [16].
For the compound `COCCOC(=O)N1C(=O)[C@@]2(c3cc(C#CC4=CCCCC4)ccc31)[C@H](C(=O)N1CCc3cc(OC)c(OC)cc3C1)[C@H]1C(=O)O[C@H](c3ccccc3)[C@H](c3ccccc3)N1[C@@H]2c1ccccc1OCCO`, the composite z-score in [1] was 0.243; in [2], 0.0781; in test [3], -0.0867; in test [4] it was -0.205; in [5], 0.138; in test [6] it was -0.442. The composite z-score is 1.06 in [7]; 0.186 in test [9]; -0.0645 in test [10]; 1.01 in test [11]; 1.97 in test [15]; 0.0906 in test [17]. Moreover, the results for the composite z-score in test [18], in [19] and in test [20] were 1.16, 1.09 and 0.0238, respectively. Moreover, the z-score was 0.801 (inactive) in test [8]; 1.51 (inactive) in test [12]; 1.35 (inactive) in test [13]; 2.78 (inactive) in test [14]; 0.982 (inactive) in test [16].
With `O=C1C2C=CC(C(O)c3ccc(B(O)O)cc3)N(Nc3ccccc3)C2C(=O)N1c1ccccc1` (stereo not given), the composite z-score in test [1] is 0.72; in test [2] it was 0.0762; in test [3] it was 0.0533; in test [4], -0.132; in test [5], 0.971; in test [6] it was 1.38. In addition, the composite z-score in [7] is -0.401; in test [9], 0.302; in test [10], -0.299; in test [11] it was -0.592; in test [15], 0.935; in test [17], 0.229. In addition, the composite z-score in [18] is -1.11; in [19] it was -0.085; in test [20], -0.041. The z-score in [8] was 4.59 (inactive); in test [12], 0.428 (inactive); in test [13], -4.7 (inactive); in [14], 0.642 (inactive); in test [16], -1.2 (inactive).
